Screening results from PubChem.
mHTT-CaM PPI inh – mHTT-calmodulin interaction abrogation | P42858 | inhibition, % at 15 µM | AID 1671202 | 3.6% of 190,000 active | AlphaScreen His-mHTT/GST-CaM binding, luminescence;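 further: 0% = both proteins with DMSO and 100% = one protein alone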
Pf apPOL block – Pf-apPOL DNA polymerase inhibition | Recombinant Pf-apPOL, molecular beacon fluorescence, 1.5 h | inhibition, % at 10 µM | 0.25% of 210,000 active | AID 1794808
* = called active by the depositor; . = no result given. Most compounds without a hit are left out; they make up all but 3.6% or so of the library. No stated cut-off is given here; in the data, active means inhibition above about 50%; inactive means the rest.

SMILES	mHTT-CaM PPI inh	Pf apPOL block
N#C/C(=C\c1ccc(O)c(O)c1)c1nc(-c2ccc3c(c2)OCO3)cs1	97.5*	6.4
Cc1ccc(-n2c(-c3ccc(Br)cc3)cn3c4c(=O)n(C)c(=O)n(C)c4nc23)cc1	-2.0	-4.0
Cc1ccc(NC(=O)c2cc(NC(=O)CCC(=O)O)ccc2N2CCCCC2)cc1	33.1	-3.3
COc1ccc(-c2c(Cc3ccccc3)[nH]n3c(=O)cc(-c4ccc([N+](=O)[O-])cc4)nc23)cc1	8.8	-0.6
NS(=O)(=O)c1ccc(NC(=O)CSc2nnc(-c3ccco3)c(-c3ccco3)n2)cc1	40.0	-0.6
COCCN=C1Nc2ccccc2NC12CCCN(C(=O)Nc1ccc(OC)cc1C)C2 (configuration not stated)	69.9*	-1.5
COc1cccc(CN2CCc3nc(Nc4cc(OC)ccc4OC)ncc3C2)c1	15.3	-5.0
c1ccc2oc(SCc3cn4cccnc4n3)nc2c1	1.0	-0.4
Cc1ccc(C)c(N2CCC(C(=O)Nc3cccc(C(F)(F)F)c3)C2=O)c1 (configuration not stated)	78.7*	-3.9
O=C(Cn1c(=O)oc2ccccc21)Nc1nnc(-c2ccco2)o1	22.7	-6.1
C=CCN1C(=O)/C(=C/c2ccc(O)cc2)SC1=Nc1ccccc1	78.0*	-3.5
COc1ccc(C(C)NS(=O)(=O)c2cc3c(s2)CCN(C(C)=O)C3)cc1 (configuration not stated)	5.3	-7.0
O=C(CSc1nnc(-c2ccco2)c(-c2ccco2)n1)Nc1ccc(C(=O)O)cc1	29.0	4.3
O=C(c1cccc(F)c1)N1CCCC(c2ccnc(-c3ccc(F)cc3)n2)C1 (configuration not stated)	53.6*	-5.3
CCC(CO)NCC(O)CN1c2ccccc2Sc2ccccc21 (configuration not stated)	9.8	-0.7
COc1ccc(-c2cc(=O)oc3cc4occ(-c5cccc(OC)c5)c4cc23)cc1	-2.0	-2.7
COc1ccc2c(c1)N1CCN(Cc3ccc(F)cc3)CC1C(C(=O)NC1CC1)C2 (configuration not stated)	93.2*	-3.6
COc1ccc(C(=O)N2CCCC(COc3ccc(C(=O)N4CCOCC4)cc3)C2)cc1 (configuration not stated)	5.8	-3.3
COc1ccc(CN(C(C)=O)C2CC(=O)N(c3ccc(Cl)cc3)C2=O)cc1 (configuration not stated)	1.5	1.9
O=C(NCCC1CCN(C(=O)NC2CCCCC2)CC1)NC1CCCCC1	-10.9	-5.7
Cc1ccc(C)c(OCC(=O)Nc2ccccc2-c2ccccc2)c1	-14.5	-20.9
COc1ccc(N2CC(NS(=O)(=O)c3cccnc3)CC2=O)cc1OC (configuration not stated)	10.0	-9.0
C[N+]1(CC(O)COc2ccc(C34CC5CC(CC(C5)C3)C4)cc2)CCCC1 (configuration not stated)	52.0*	2.3
O=C(NCCOc1ccccc1-c1ccccc1)c1ccco1	-0.5	-1.3
O=C(NCC1CC(=O)N(Cc2ccc(F)cc2)C1)Nc1cccs1 (configuration not stated)	21.1	5.6
SMILES	mHTT-CaM PPI inh	Pf apPOL block
COc1ccc(NC(=O)c2[nH]ncc2[N+](=O)[O-])cc1	1.0	-0.7
CSc1ccccc1NC(=O)C(c1ccccc1)n1cccc1 (configuration not stated)	60.1*	15.3
COc1ccc(N2CC(c3nnc(NC(=O)c4ccc(C)cc4)o3)CC2=O)cc1 (configuration not stated)	50.5*	-1.3
CCN(Cc1ccccc1)S(=O)(=O)c1cc(C(=O)Nc2ccc(F)c(F)c2)ccc1F	-26.0	53.4*
OCCN(CCO)CC(O)Cn1c2ccccc2c2ccccc21 (configuration not stated)	25.0	-0.7
CCC(CO)NCC(O)Cn1c2ccccc2c2ccccc21 (configuration not stated)	-3.0	-3.1
CC1CCCCN1S(=O)(=O)c1ccc(C(=O)Nc2nnc(-c3ccccc3Cl)o2)cc1 (configuration not stated)	8.0	-18.7
Cc1c(Cl)cccc1NC(=O)CCS(=O)(=O)c1cccc2nsnc12	4.0	-1.2
O=C(CSc1nnc(-c2ccco2)c(-c2ccco2)n1)Nc1cnc2ccccc2c1	93.0*	-0.9
CC1CCN(C(=O)c2ccc3c(c2)NC(=O)C(N2CCOCC2)S3)CC1 (configuration not stated)	0.0	-16.7
CNc1nccc(N2CCC(CC(=O)NCc3ccc(OC)c(OC)c3)CC2)n1	17.4	-2.0
COc1ccc(C2/C=C\CN(S(=O)(=O)c3ccc(-c4ccccc4)cc3)CC(=O)N2Cc2ccc(F)cc2)cc1 (configuration not stated)	-3.0	-0.7
Cc1ccc(C(=O)NC2CCN(c3ncnc4c3CCC4)C2)s1 (configuration not stated)	4.5	3.9
Cc1ccc([N+](=O)[O-])cc1NC(=O)c1cnccn1	2.8	2.1
O=C1OC(c2ccccc2Cl)=N/C1=C\c1ccccc1	51.0*	3.0
O=C(COc1ccccc1)N1N=C(c2ccc(Br)cc2)CC1(O)C(F)(F)F (configuration not stated)	28.0	-4.4
COC(=O)c1ccc(Oc2c(C)oc3c4c(ccc3c2=O)OCN(Cc2cccnc2)C4)cc1	0.0	-0.2
CCn1ccc2oc(C)c(C(=O)N3CCN(c4ccccc4Cl)CC3)c2c1=O	77.1*	0.2
CN(C)c1ccc(C(O)(c2ccc(N(C)C)cc2)c2ccc(N(C)C)cc2)cc1	100.3*	-7.2
CS(=O)(=O)N(Cc1ccccc1Cl)c1ccc(C(=O)N2CCc3ccccc3C2)cc1	97.8*	-1.3
Cc1ccc(NC(=O)CSc2nc3ccccc3c(=O)[nH]2)cc1	0.5	-7.5
COc1ccc(C(=O)CC2(O)C(=O)Nc3ccccc32)cc1[N+](=O)[O-] (configuration not stated)	-5.0	-14.9
O=C1OC(c2ccc(Cl)cc2)=C/C1=C/c1ccc(-c2ccccc2C(=O)O)o1	56.0*	-1.3
COC(=O)Oc1cc2oc(=O)sc2cc1Cl	22.0	0.3
Cc1ccc(NC(=O)C(=O)NCCCn2ccnc2)cc1F	16.7	-8.0
SMILES	mHTT-CaM PPI inh	Pf apPOL block
CCOc1cc(/C=C2\C(=O)NN(c3ccc(C)c(Cl)c3)C2=O)cc(Cl)c1OCC	41.0	-11.3
CCOc1ccc(S(=O)(=O)NCCC2CCN(C(=O)c3ccc(C)cc3)CC2)cc1	61.6*	-3.3
CCOc1c(C)cc(-c2ncccc2O)cc1C	-0.8	-0.2
CCc1ccccc1N=Cc1[nH]c2ccc(Br)c(Cl)c2c1O	18.0	-11.9
COc1ccc(C2CC(c3cccc(Br)c3)Nc3ncnn32)cc1 (configuration not stated)	32.0	-1.6
O=C(Nc1ccccc1Cl)c1ccccc1	-12.0	0.4
CCOc1ccccc1CN1CCc2nc(Nc3ccc4c(c3)OCCO4)ncc2C1	83.3*	-2.8
Cc1c(Cl)cccc1S(=O)(=O)N1CCCC(C)(C(=O)NCc2ccc(F)cc2)C1 (configuration not stated)	86.2*	0.2
